This note sets out measurements from article PMC7862700, “An all-to-all approach to the identification of sequence-specific readers for epigenetic DNA modifications on cytosine”.

Holding throughout (assay): DAPPL (digital affinity profiling via proximity ligation, sequencing); 10 mM Tris-HCl pH 7.5, 50 mM NaCl, 1 mM DTT, 4% glycerol, room temperature, 30 min; GST-TFs on glutathione beads, 16-mer random dsDNA library, 0.1% formaldehyde crosslink after washing; high values mean tight binding
For one test, the target named is T1, FLI1 (Homo sapiens, UniProt Q01543 1-452).
T1 sequence: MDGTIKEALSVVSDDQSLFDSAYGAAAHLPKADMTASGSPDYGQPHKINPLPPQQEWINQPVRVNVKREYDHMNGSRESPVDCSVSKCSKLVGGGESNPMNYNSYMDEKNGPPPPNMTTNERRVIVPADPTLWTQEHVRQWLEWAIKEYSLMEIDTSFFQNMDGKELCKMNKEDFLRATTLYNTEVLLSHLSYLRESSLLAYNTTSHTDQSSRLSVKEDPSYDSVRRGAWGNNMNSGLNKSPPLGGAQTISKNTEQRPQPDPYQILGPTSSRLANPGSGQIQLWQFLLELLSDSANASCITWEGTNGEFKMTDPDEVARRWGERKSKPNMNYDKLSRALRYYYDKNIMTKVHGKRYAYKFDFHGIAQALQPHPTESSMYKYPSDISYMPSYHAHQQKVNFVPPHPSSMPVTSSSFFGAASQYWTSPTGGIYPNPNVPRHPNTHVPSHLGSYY
The following applies: protein: recombinant; tags: N-terminal GST; dsDNA, one strand shown. The method, boiled down: (§1)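 Pools of DNA-barcoded human transcription factors, expressed in yeast as GST fusions on glutathione beads and combined with a tag-only sample, were incubated with 200 nmole of a 16-mer random double-stranded DNA library. Incubation took 30 min at room temperature in Tris/NaCl/DTT/glycerol buffer and was followed by washing, 0.1% formaldehyde crosslinking, proximity ligation (BsaI/T4 ligase, 1 h, 37 °C), PCR amplification and sequencing on an Illumina NextSeq500. Binding signal is the ratio of a hexamer's read frequency for a factor to its frequency for the tag-only sample.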

Another test addresses T2, ELK1 (Homo sapiens, UniProt P19419 1-428).
T2 sequence: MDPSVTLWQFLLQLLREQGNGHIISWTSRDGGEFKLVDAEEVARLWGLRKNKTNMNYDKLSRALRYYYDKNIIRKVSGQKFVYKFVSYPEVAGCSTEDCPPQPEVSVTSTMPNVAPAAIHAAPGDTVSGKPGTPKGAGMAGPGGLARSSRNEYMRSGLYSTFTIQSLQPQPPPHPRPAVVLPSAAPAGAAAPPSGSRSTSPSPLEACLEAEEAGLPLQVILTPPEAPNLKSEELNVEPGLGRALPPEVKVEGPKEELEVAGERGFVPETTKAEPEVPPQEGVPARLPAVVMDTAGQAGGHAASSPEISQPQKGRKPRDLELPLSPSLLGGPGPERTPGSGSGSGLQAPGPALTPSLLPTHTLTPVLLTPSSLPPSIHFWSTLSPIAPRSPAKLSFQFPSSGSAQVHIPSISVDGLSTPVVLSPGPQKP
The note with it: protein: recombinant; tags: N-terminal GST; dsDNA, one strand shown. A digest of the protocol:
as §1

A further test deals with T3, ERG (Homo sapiens, UniProt P11308 1-479).
T3 sequence: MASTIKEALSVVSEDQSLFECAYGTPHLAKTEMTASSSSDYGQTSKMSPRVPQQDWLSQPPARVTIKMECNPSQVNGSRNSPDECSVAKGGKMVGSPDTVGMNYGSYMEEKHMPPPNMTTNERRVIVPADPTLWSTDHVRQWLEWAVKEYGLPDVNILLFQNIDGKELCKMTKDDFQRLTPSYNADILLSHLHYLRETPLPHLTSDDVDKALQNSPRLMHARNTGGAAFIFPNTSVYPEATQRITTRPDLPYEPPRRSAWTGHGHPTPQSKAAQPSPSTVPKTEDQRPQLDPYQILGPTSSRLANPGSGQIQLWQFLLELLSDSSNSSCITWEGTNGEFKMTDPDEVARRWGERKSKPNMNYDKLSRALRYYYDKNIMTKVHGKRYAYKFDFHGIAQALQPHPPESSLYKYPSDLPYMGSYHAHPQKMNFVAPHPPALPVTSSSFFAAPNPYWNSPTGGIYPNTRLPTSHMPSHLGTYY
The following applies: protein: recombinant; tags: N-terminal GST; dsDNA, one strand shown. The method, boiled down:
as §1

A further test has as its target ELF1 (Homo sapiens, UniProt P32519 1-619). The following applies: protein: recombinant; tags: N-terminal GST; dsDNA, one strand shown. The method, boiled down: as §1
For the next test, the target named is T4, EHF (Homo sapiens, UniProt Q9NZC4 1-300).
T4 sequence: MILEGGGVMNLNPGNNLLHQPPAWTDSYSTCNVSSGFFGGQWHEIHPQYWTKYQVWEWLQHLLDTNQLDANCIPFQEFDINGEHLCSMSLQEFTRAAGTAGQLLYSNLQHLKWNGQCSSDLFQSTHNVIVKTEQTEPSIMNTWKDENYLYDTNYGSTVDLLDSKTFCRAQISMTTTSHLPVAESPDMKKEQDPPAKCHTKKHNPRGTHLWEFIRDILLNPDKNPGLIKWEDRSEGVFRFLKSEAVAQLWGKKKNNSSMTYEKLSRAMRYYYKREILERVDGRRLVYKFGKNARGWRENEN
The following applies: protein: recombinant; tags: N-terminal GST; dsDNA, one strand shown. A digest of the protocol:
as §1

A further test concerns the target SPI1 (Homo sapiens, UniProt P17947 1-270). The following applies: protein: recombinant; tags: N-terminal GST; dsDNA, one strand shown. The method, boiled down: as §1
For a further test, the target named is SPIB (Homo sapiens, UniProt Q01892 1-262). The following applies: protein: recombinant; tags: N-terminal GST; dsDNA, one strand shown. The method, boiled down:
as §1

Another test concerns the target T5, ELK3 (Homo sapiens, UniProt P41970 1-407).
T5 sequence: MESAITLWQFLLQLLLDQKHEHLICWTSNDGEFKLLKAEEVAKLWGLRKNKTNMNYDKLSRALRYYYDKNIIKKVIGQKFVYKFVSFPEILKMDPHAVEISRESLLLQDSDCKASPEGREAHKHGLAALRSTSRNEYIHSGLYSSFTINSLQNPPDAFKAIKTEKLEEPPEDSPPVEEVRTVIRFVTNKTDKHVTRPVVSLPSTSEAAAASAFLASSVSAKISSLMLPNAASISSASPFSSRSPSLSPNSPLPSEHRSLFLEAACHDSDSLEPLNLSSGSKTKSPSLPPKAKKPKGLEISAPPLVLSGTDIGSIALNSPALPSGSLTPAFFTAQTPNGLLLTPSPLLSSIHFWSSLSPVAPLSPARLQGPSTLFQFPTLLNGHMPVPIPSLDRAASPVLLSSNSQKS
The note with it: protein: recombinant; tags: N-terminal GST; dsDNA, one strand shown. The method, boiled down: as §1

In another test the target is T6, FEV (Homo sapiens, UniProt Q99581 1-238).
T6 sequence: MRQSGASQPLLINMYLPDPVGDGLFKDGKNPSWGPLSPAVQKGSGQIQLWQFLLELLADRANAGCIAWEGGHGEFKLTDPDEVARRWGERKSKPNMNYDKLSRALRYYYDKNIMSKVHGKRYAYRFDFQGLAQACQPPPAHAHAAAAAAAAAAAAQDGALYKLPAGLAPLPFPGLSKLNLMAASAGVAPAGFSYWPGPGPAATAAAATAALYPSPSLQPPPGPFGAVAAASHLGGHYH
The note with it: protein: recombinant; tags: N-terminal GST; dsDNA, one strand shown. The method, boiled down:
as §1

Another test has as its target ETV5 (Homo sapiens, UniProt P41161 1-510). The following applies: protein: recombinant; tags: N-terminal GST; dsDNA, one strand shown. A digest of the protocol: as §1
A further test addresses HSF1 (Homo sapiens, UniProt Q00613 1-529). The note with it: protein: recombinant; tags: N-terminal GST; chain copies: 3; dsDNA, one strand shown. The method, boiled down:
as §1

The next test concerns the target T7, SPIC (Homo sapiens, UniProt Q8N5J4 1-248).
T7 sequence: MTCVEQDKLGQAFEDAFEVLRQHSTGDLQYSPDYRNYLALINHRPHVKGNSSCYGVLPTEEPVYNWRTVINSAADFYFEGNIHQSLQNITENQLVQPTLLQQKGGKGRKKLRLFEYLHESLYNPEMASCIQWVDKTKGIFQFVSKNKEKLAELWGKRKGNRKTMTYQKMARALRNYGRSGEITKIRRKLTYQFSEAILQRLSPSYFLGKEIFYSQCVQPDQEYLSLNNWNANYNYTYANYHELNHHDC
The note with it: protein: recombinant; tags: N-terminal GST; dsDNA, one strand shown. A digest of the protocol: as §1

A further test deals with ELF4 (Homo sapiens, UniProt Q99607 1-663). The note with it: protein: recombinant; tags: N-terminal GST; dsDNA, one strand shown. The method, boiled down: as §1
Chain of ELF4 (Q99607 whole entry): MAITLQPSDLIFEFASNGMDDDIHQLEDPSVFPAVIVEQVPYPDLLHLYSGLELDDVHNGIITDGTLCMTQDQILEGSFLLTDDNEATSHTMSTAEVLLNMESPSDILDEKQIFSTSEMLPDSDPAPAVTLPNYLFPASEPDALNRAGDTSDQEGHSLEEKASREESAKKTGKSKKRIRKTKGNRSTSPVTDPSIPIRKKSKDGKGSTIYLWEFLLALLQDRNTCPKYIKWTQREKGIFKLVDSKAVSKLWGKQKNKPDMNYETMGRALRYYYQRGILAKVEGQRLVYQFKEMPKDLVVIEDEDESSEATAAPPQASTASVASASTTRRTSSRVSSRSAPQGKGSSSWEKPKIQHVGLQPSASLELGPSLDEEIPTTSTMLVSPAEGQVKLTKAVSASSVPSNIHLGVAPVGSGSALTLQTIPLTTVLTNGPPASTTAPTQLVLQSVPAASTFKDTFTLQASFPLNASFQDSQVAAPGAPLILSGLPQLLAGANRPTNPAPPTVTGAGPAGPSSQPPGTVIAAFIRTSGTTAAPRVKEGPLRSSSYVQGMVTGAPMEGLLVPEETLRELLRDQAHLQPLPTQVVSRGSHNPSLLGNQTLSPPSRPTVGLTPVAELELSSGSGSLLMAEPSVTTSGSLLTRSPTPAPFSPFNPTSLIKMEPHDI
For the next test, the target named is T8, ELK4 (Homo sapiens, UniProt P28324-2 1-405).
T8 sequence: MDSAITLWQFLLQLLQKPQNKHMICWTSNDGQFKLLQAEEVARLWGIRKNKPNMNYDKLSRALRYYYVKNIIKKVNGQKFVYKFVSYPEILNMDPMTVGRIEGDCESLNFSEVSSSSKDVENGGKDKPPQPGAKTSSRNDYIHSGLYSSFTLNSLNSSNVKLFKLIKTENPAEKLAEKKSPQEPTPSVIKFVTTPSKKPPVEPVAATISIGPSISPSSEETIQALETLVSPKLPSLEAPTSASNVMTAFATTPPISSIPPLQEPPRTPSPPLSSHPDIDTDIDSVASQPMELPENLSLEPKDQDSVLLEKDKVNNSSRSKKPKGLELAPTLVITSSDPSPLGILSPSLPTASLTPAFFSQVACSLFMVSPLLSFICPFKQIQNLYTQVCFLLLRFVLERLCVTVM
The following applies: protein: recombinant; tags: N-terminal GST; dsDNA, one strand shown. A digest of the protocol:
as §1

In another test the target is T9, ETV2 (Homo sapiens, UniProt O00321 1-342).
T9 sequence: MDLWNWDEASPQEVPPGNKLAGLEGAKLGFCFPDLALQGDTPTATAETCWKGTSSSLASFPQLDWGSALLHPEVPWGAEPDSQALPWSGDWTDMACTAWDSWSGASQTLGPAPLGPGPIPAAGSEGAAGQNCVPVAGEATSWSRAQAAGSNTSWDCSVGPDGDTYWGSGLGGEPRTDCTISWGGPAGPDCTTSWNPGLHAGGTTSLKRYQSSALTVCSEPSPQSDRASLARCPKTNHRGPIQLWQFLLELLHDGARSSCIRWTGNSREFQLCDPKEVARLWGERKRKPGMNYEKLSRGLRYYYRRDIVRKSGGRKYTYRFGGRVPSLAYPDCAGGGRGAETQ
The following applies: protein: recombinant; tags: N-terminal GST; dsDNA, one strand shown. A digest of the protocol:
as §1

The target in another test is T10, ELF3 (Homo sapiens, UniProt P78545 1-371).
T10 sequence: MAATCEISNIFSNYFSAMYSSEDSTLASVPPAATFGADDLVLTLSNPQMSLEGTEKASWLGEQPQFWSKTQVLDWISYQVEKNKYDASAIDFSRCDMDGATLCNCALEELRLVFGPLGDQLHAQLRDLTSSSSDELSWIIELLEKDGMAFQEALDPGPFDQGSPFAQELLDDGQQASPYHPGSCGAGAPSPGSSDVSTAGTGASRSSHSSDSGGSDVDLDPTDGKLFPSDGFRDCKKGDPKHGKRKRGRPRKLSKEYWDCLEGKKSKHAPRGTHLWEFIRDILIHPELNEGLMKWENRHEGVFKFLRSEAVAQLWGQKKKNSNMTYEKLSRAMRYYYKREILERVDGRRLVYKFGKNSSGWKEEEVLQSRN
The note with it: protein: recombinant; tags: N-terminal GST; dsDNA, one strand shown. The method, boiled down: as §1

For a further test, the target named is CRX (Homo sapiens, UniProt O43186 1-299). The following applies: protein: recombinant; tags: N-terminal GST; dsDNA, one strand shown. A digest of the protocol:
as §1

Another test deals with ETV1 (Homo sapiens, UniProt P50549 1-477). The following applies: protein: recombinant; tags: N-terminal GST; dsDNA, one strand shown. The method, boiled down: as §1
Chain of ETV1 (P50549 whole entry): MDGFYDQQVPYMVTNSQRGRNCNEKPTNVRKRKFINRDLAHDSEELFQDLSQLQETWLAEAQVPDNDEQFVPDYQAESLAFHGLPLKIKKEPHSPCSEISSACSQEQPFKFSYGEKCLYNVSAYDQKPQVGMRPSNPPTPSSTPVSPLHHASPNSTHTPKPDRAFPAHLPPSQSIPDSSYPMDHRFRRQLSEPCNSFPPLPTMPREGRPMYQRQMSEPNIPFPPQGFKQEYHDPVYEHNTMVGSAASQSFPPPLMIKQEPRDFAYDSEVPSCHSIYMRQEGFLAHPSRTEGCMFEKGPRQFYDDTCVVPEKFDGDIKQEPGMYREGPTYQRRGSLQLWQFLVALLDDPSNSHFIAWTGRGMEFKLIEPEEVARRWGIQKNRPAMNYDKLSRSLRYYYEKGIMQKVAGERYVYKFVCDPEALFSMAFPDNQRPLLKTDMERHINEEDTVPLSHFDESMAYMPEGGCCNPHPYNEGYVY

Chain of ELF1 (P32519 whole entry): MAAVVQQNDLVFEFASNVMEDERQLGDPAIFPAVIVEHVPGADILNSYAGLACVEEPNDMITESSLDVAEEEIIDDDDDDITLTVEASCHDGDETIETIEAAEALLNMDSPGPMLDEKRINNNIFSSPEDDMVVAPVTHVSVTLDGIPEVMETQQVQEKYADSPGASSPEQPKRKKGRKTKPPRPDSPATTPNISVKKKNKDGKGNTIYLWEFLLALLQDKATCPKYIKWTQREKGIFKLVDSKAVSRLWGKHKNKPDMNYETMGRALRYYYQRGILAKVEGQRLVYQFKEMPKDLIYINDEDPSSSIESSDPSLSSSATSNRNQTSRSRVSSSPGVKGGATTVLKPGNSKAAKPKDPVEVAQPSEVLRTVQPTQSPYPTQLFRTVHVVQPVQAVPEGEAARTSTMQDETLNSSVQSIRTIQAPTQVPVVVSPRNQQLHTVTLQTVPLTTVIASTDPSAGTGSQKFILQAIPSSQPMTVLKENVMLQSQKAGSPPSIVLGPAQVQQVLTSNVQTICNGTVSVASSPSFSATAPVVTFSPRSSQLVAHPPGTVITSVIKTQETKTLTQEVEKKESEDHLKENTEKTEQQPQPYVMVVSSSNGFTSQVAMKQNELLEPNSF
Chain of ETV5 (P41161 whole entry): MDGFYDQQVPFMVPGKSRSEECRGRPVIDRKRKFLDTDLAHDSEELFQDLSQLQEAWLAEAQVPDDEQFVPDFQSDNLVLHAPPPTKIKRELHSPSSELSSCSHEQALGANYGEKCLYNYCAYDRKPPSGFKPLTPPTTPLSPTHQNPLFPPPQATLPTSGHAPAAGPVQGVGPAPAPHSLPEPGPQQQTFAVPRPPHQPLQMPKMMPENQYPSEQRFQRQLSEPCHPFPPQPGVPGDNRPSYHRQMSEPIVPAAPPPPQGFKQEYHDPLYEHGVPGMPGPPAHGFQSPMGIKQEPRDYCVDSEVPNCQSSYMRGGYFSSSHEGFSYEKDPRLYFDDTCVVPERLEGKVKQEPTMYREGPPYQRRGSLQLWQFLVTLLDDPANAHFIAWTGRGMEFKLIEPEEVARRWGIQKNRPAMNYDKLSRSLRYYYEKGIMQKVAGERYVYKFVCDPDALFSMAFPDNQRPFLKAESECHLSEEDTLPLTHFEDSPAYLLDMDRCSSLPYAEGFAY
Chain of HSF1 (Q00613 whole entry): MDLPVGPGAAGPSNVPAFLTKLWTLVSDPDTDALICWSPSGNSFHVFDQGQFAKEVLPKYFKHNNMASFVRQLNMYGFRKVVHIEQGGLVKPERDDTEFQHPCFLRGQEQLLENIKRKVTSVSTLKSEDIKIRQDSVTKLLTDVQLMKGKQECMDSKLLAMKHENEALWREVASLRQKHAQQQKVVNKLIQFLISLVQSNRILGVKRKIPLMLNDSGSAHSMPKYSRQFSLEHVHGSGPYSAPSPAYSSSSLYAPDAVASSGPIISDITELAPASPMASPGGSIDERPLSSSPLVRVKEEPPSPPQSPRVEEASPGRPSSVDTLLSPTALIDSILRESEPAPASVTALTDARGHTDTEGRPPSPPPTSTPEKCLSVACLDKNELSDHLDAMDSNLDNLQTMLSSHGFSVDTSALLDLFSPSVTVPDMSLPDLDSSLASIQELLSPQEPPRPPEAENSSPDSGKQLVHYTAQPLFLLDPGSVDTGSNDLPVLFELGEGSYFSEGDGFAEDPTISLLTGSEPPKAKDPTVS
Chain of CRX (O43186 whole entry): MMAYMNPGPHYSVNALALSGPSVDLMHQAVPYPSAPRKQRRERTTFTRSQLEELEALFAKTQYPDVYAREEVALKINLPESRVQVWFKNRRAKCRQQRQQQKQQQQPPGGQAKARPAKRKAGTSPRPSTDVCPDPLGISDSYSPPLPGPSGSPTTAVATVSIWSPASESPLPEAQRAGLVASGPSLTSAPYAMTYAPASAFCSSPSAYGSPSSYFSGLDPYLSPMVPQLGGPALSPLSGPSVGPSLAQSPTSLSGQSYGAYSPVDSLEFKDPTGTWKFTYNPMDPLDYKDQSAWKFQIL
Chain of SPIB (Q01892 whole entry): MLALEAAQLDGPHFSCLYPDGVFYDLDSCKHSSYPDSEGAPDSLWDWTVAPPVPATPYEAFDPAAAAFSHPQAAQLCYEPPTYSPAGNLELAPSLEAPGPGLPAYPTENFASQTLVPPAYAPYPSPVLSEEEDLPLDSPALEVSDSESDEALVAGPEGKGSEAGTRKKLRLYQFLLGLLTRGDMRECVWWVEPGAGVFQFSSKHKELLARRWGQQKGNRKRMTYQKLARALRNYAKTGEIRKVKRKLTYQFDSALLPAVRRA

Regarding CAAATC, the binding signal with FLI1 was 1.06 fold enrichment (6-mer frequency, TF over GST control); with ELK1 it was 1.08 fold enrichment (6-mer frequency, TF over GST control); with ERG, 1.14 fold enrichment (6-mer frequency, TF over GST control); in the test with ELF1 it was 1.16 fold enrichment (6-mer frequency, TF over GST control); in the test with EHF, 1.12 fold enrichment (6-mer frequency, TF over GST control); with SPI1, 1.04 fold enrichment (6-mer frequency, TF over GST control). For the same sequence, the binding signal with SPIB was 1.11 fold enrichment (6-mer frequency, TF over GST control); with ELK3, 1.01 fold enrichment (6-mer frequency, TF over GST control); with FEV, 1.16 fold enrichment (6-mer frequency, TF over GST control); in the test with ETV5, 1.14 fold enrichment (6-mer frequency, TF over GST control); in the test with HSF1, 1.29 fold enrichment (6-mer frequency, TF over GST control); in the test with SPIC, 1.17 fold enrichment (6-mer frequency, TF over GST control). The binding signal is 1.12 fold enrichment (6-mer frequency, TF over GST control) with ELF4; 1.17 fold enrichment (6-mer frequency, TF over GST control) with ELK4; 1.1 fold enrichment (6-mer frequency, TF over GST control) in the test with ETV2; 1.12 fold enrichment (6-mer frequency, TF over GST control) with ELF3; 1.69 fold enrichment (6-mer frequency, TF over GST control) in the test with CRX; 1.15 fold enrichment (6-mer frequency, TF over GST control) in the test with ETV1.
